We go through 40 compounds from ChEMBL document CHEMBL3988442, “University of Dundee, Small-Polar-MMV Screening Library” (2021).

This assay addresses AMP-activated protein kinase, AMPK (Homo sapiens) (UniProt P54646+O43741+P54619+Q9UGJ0+Q9Y478+Q13131+Q9UGI9). The assay is described as follows: AMP-dependent Kinase enzyme assay. An in vitro enzyme assay that detects ADP turnover that is directly proportional to AMPK activity. This uses naive AMPK that is activated during the assay with MK-8722. In kind it is functional. Details: scale not given: direction of the effect not stated beside the values. The settings on record: 30 µM.
In the case of `CCN1CC2(CCN(CC3COCCO3)CC2)OC1=O` (stereo not given), the Percent Effect is -1.21%.

`COc1ccc(OC)c(S(=O)(=O)NC(=O)C(C)OC)c1` (stereo not given): the Percent Effect is -3.05%. In the case of `COc1cccc(C(C(=O)O)N2CCSCC2)c1F` (stereo not given), the Percent Effect is -1.18%. Consider `CC(C#N)NS(=O)(=O)c1cccc(C(C)C)c1` (stereo not given), for which the Percent Effect worked out at 0.482%. With `CN(c1ncc(S(N)(=O)=O)s1)C1CCc2ccccc21` (stereo not given), the Percent Effect was found to be 8.8%. With `C[C@@H]1CN(c2ccc(Cl)cn2)CC[C@@]1(O)C1CCOCC1`, the Percent Effect came to 5.56%. The figure for `Cc1nc(NC(=O)C(C)N(C)Cc2ccc3c(c2)OCO3)sc1C` (stereo not given) is 6%; for `O=C(COc1ccc(-n2cccn2)nn1)N1CCCC1` it is 3.54%. In the case of `CCCc1noc(C[S+]([O-])CC(=O)NCc2ccccc2)n1` (stereo not given), the Percent Effect was -0.224%. As to `CCN(CCNC(=O)Nc1nnc(C)s1)C(=O)OC(C)(C)C`, the Percent Effect is -0.666%. As to `CC1(C)COCCN1C(=O)Cc1cc(Cl)c2c(c1)OCCO2`, the Percent Effect was 10.7%. The figure for `COc1ccc(C(=O)N2CCN(C(=O)CCCc3cn[nH]c3)CC2)cc1` is 3.5%; for `Cc1c(NC(=O)CN(C)S(C)(=O)=O)cccc1OC1CCCC1` it is -0.429%. For the compound `Cc1ccc(C(C)N(C)C(=O)c2ccc(=O)n(C)c2)s1` (stereo not given), the Percent Effect is 3.36%. Then `Cn1nc(C(=O)NCc2ccc(OC3CCCCC3)nc2)ccc1=O`, with 8.07%; and `Cc1ccccc1N1CCCN(C(=O)CCc2nncn2C)CC1`, with -4.54%; and `CSc1nccc(N2CCC(NCc3ccc4nsnc4c3)CC2)n1`, with 2.27%. `Cc1cc(N2CCOC(c3ccccn3)C2)nc(N)n1` (stereo not given): the Percent Effect was 10.1%. The figure for `CN(C)c1cccc(C(=O)Nc2cnn(Cc3ccccn3)c2)c1` is -43.1%; for `Cc1ccc(C)n1-c1ccsc1C(=O)NCC(=O)N1CCCC1` it is 2.6%. For the compound `O=S(=O)(NCCCn1cncn1)c1ccc2c(c1)OCCCO2`, the Percent Effect turned out to be 10.2%. For `CC(c1ncc(-c2ccccc2)o1)N1CCN(C(=O)N(C)C)CC1` (stereo not given), the Percent Effect was -7.85%. Take `CN(C)c1nc(N)nc(CN2CCC(c3ccccc3)CC2)n1`: the Percent Effect was -6.86%.

Turning to `CC(=O)N1CCCC1CCc1ccnc(-c2cncnc2)c1` (stereo not given), the Percent Effect worked out at 22.4%.

On to `O=C1CN(C(=O)c2cc3ccc(Br)cc3[nH]2)CCN1`, for which the Percent Effect is 91%. Take `NC(=O)CN(Cc1ncc(-c2ccc(F)cc2)o1)C1CCCC1`: the Percent Effect was -3.13%.

With `COCCNc1ccc(CNCc2cnc3nc(C)cc(C)n23)cc1`, the Percent Effect was -9.48%. Then `CC(C)(C)OC(=O)N(CCNS(=O)(=O)N1CCOCC1)C1CC1`, with 8.24%. Then `Cc1cc(C(=O)NC(C)Cc2ccc(N(C)C)cc2)n(C)n1` (stereo not given), with 11.6%; and `NC(=O)CNC(=O)c1cc(Cn2cnc3ccccc32)[nH]n1`, with -3.37%. `Cc1nc(NCc2cccnc2)cc(C2COCCN2)n1` (stereo not given): the Percent Effect amounted to 3.04%. Then `COc1ccc(C2CN(c3ncccn3)CCN2C(C)=O)cc1` (stereo not given), with 21.2%; and `c1cnn(C2CN(c3nc(-c4ccncc4)nc4c3CCC4)C2)c1`, with 1.13%.

On to `COC(=O)C1CCN(C(=O)Cn2ccc(-c3ccccc3)n2)CC1`, for which the Percent Effect is -5.77%. Then `CN(Cc1cnc(N)nc1)C(=O)C1CCN(C(=O)C2CCCC2)CC1`, with -0.173%. With `N#Cc1ccc(CNCCc2cc(F)cc3c2OCOC3)cc1`, the Percent Effect was 4.17%.

Consider `CN1CCCC1c1ccnc2nccn12` (stereo not given), for which the Percent Effect was determined as 6.44%. Regarding `CNC(=O)C1Cc2ccccc2CN1C(=O)CC(C)C` (stereo not given), the Percent Effect was -7.28%. In the case of `O=C(NCCN1CCNC1=O)c1cnc(-c2cccnc2)nc1`, the Percent Effect came to 6.47%.

As to `Cc1cccc(C(=O)Nc2c(C(N)=O)n[nH]c2C)c1C`, the Percent Effect was -0.641%.
